Test results as given in PubChem BioAssay AID1159580 (chemical genetic matrix, 2015).
Where “and” joins values, the source holds several entries; their conditions need not be identical. Equal values may be shown once. Hit rate of the full screen: of about 5,500 compounds, about 2,000 (36%) were called active. Roughly 18% stayed inconclusive and do not appear here. No stated cut-off is given here; in the data, active means normalized growth mostly below about 0.91 (no sharp cut-off); inconclusive means no clear call, values can overlap the other calls; inactive means mostly above about 0.92. This is one part of the list.

Assay: chemical genetic growth profiling, strain panel (AID 1159580);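 further: tested at 20 µM; growth read once vehicle control cultures reached saturation at 30 °C; 1 = growth at the plate median or of vehicle wells; lower values mean less growth of the strain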
Conditions: S. cerevisiae deletion strains, growth OD

Measured: normalized growth

CC(=O)[O][Hg][c]1ccccc1
active: locus YAL013W, strain DEP1, hits give low values 0.0588 | locus YAL021C, strain ccr4, hits give low values 0.0671 | locus YAL026C, strain drs2, hits give low values 0.0633 | locus YAL030W, strain snc1, hits give low values 0.0569 | locus YBL061C, strain skt5, hits give low values 0.0592 | locus YBR009C, strain hhf1, hits give low values 0.066 | locus YBR021W, strain FUR4, hits give low values 0.089 | locus YBR023C, strain chs3, hits give low values 0.0614 | locus YBR171W, strain sec66, hits give low values 0.0817 | locus YBR229C, strain ROT2, hits give low values 0.0467 | locus YBR231C, strain swc5, hits give low values 0.0619 | locus YBR279W, strain paf1, hits give low values 0.0597 | locus YCL011C, strain gbp2, hits give low values 0.0585 | locus YCL016C, strain dcc1, hits give low values 0.0648 | locus YCL029C, strain bik1, hits give low values 0.0611 | locus YCL061C, strain MRC1, hits give low values 0.066 | locus YCL069W, strain vba3, hits give low values 0.062 | locus YCR088W, strain abp1, hits give low values 0.0606 | locus YDL005C, strain med2, hits give low values 0.0736 | locus YDL035C, strain GPR1, hits give low values 0.0539 | locus YDL040C, strain nat1, hits give low values 0.0587 | locus YDL074C, strain BRE1, hits give low values 0.0962 | locus YDL101C, strain DUN1, hits give low values 0.0592 | locus YDL134C, strain PPH21, hits give low values 0.0501 | locus YDL185W, strain tfp1, hits give low values 0.0588 | locus YDL192W, strain arf1, hits give low values 0.0622 | locus YDR001C, strain nth1, hits give low values 0.0585 | locus YDR069C, strain doa4, hits give low values 0.063 | locus YDR101C, strain arx1, hits give low values 0.0626 | locus YDR137W, strain rgp1, hits give low values 0.0849 | locus YDR150W, strain NUM1, hits give low values 0.0584 | locus YDR159W, strain sac3, hits give low values 0.0919 | locus YDR162C, strain NBP2, hits give low values 0.0545 | locus YDR195W, strain ref2 0.124 | locus YDR297W, strain sur2, hits give low values 0.0565 | locus YDR318W, strain mcm21, hits give low values 0.0644 | locus YDR334W, strain swr1, hits give low values 0.0648 | locus YDR335W, strain msn5, hits give low values 0.0613 | locus YDR388W, hits give low values 0.0584 | locus YDR392W, strain spt3, hits give low values 0.1 | locus YDR502C, strain sam2, hits give low values 0.0611 | locus YEL003W, strain gim4, hits give low values 0.0567 | locus YEL037C, strain rad23, hits give low values 0.0594 | locus YEL061C, strain CIN8 (second series), hits give low values 0.0646 | locus YEL061C, strain CIN8, hits give low values 0.0509 | locus YER015W, strain faa2, hits give low values 0.0603 | locus YER016W, strain bim1, hits give low values 0.0596 | locus YER110C, hits give low values 0.079 | locus YER111C, strain swi4, hits give low values 0.0727 | locus YER155C, strain BEM2 (second series), hits give low values 0.0919 | locus YER155C, strain BEM2, hits give low values 0.066 | locus YER167W, strain BCK2, hits give low values 0.0545 | locus YFR010W, strain ubp6, hits give low values 0.0677 | locus YGL078C, strain dbp3, hits give low values 0.0571 | locus YGL086W, strain mad1, hits give low values 0.0571 | locus YGL167C, strain pmr1, hits give low values 0.073 | locus YGL173C, strain kem1, hits give low values 0.0683 | locus YGL227W, strain vid30, hits give low values 0.0651 | locus YGL240W, strain doc1, hits give low values 0.077 | locus YGL248W, strain PDE1, hits give low values 0.0503 | locus YGL253W, strain hxk2, hits give low values 0.055 | locus YGR078C, strain PAC10, hits give low values 0.0552 | locus YGR135W, strain pre9, hits give low values 0.0651 | locus YGR229C, strain SMI1, hits give low values 0.0631 | locus YGR252W, strain gcn5, hits give low values 0.166 | locus YHR013C, strain ard1, hits give low values 0.105 | locus YHR027C, strain rpn1, hits give low values 0.0615 | locus YHR030C, strain SLT2, hits give low values 0.0511 and 0.112 | locus YHR079C, strain IRE1 (second series), hits give low values 0.0572 | locus YHR079C, strain IRE1, hits give low values 0.12 | locus YHR094C, strain hxt1, hits give low values 0.0582 | locus YHR129C, strain ARP1, hits give low values 0.0567 | locus YHR142W, strain chs7, hits give low values 0.0763 | locus YHR200W, strain rpn10, hits give low values 0.0605 | locus YIL066C, strain RNR3, hits give low values 0.059 | locus YIL073C, strain SPO22, hits give low values 0.112 | locus YIL125W, strain kgd1, hits give low values 0.0567 | locus YIR030C, strain dcg1, hits give low values 0.0603 | locus YJL092W, strain hpr5, hits give low values 0.0589 | locus YJL095W, strain BCK1 (second series), hits give low values 0.0569 | locus YJL095W, strain BCK1, hits give low values 0.0577 and 0.107 | locus YJL115W, strain asf1, hits give low values 0.0743 | locus YJL129C, strain trk1, hits give low values 0.0912 | locus YJL134W, strain LCB3, hits give low values 0.0514 | locus YJL154C, strain vps35, hits give low values 0.0614 | locus YJL164C, strain tpk1, hits give low values 0.0658 | locus YJL166W, strain qcr8, hits give low values 0.0602 | locus YJL168C, strain set2, hits give low values 0.0596 | locus YJL187C, strain SWE1 (second series), hits give low values 0.0495 | locus YJL187C, strain SWE1, hits give low values 0.0566 | locus YJR043C, strain POL32, hits give low values 0.069
